Test results published in article PMC4552634, “A New Set of Chemical Starting Points with Plasmodium falciparum Transmission-Blocking Potential for Antimalarial Drug Discovery” (PLoS ONE, 2015).
Where two headings read alike, the source gives them in different places. Among all 13,000 compounds or so, about 3,200 (25%) showed an effect of 50% or more. The list shows a part of the results.

Test system: P. falciparum stage V gametocytes
Set-up: BacTiter-Glo ATP luminescence viability of purified stage V gametocytes in 384-well plates, per cent inhibition versus DMSO
Details: 48 h, 5 µM, inhibitor

SMILES	% Inhibition [%]	% Inhibition (% Inhibition) [%]
COc1csc2cc(Br)ccc12 [TCMDC-139000]	9.347	
COc1ccc2ncc(F)c(CCN3CC4CCCC4(CNCc4ccc5c(n4)NC(=O)CS5)C3)c2n1 (stereo not drawn) [TCMDC-136065]	28.02	
O=C(Nc1ccc(CCNCCCc2ccccc2)cc1)Nc1ccc(Cl)c(Cl)c1 [TCMDC-140703]	18.38	
Cc1cccc2[nH]c(-c3ccc(-c4ccc(CNCc5ccc(CN)cc5)cc4)cc3)nc12 [TCMDC-132813]	65.29	
CC(C)CNCc1cccc(-c2ccccc2CN(C(=O)NCCc2ccccc2)C2CCN(Cc3ccccc3)CC2)c1 [TCMDC-140608]	89.6	
Clc1ccc2nnc(-c3c(Cl)cccc3Cl)n2n1 [TCMDC-124489]	23.9	
O=c1cc(NCCCNCc2cn(S(=O)(=O)c3ccccc3)c3ccccc23)[nH]c2ccccc12 [TCMDC-140361]	89.9	
O=C1NC(C(=O)Nc2ccccc2)C(c2ccccc2)S1 (stereo not drawn) [TCMDC-131740]	2.02	
CCC[C@@H]([C@@H](CC(C)C)C(=O)N[C@@H](CCCCNC(=O)OCc1ccccc1)C(=O)Nc1ncccn1)N(O)C=O [TCMDC-137323]	42.47	
Nc1nc(N)c2cc(C#Cc3ccc(-c4ccccc4)cc3)ccc2n1 [TCMDC-139006]	-7.862	
O=C(NCCc1ccccc1)N(Cc1ccccc1-c1ccc(CNCCc2ccccc2)cc1)C1CCN(Cc2ccccc2)CC1 [TCMDC-140611]	104.9	
CC(C)Nc1ccc(Nc2ccnc3cc4ccccc4cc23)cc1 [TCMDC-123916]	-35.26	
CCN1CCC(NCc2ccc(-c3ccc(Cl)s3)cc2)CC1 [TCMDC-141263]	93.74	
NC1CCN(CCc2ccc(NS(=O)(=O)c3cccc4ccccc34)cc2)CC1 [TCMDC-134084]	55.68	
COc1ccc(Cl)cc1NC(=O)C(C)Nc1ccc(-c2ccccc2)cc1 (stereo not drawn) [TCMDC-123559]	-53.48	
COc1cc2nc(N3CCC(CNCc4ccc(-c5ccc(C(F)(F)F)cc5)cc4)CC3)nc(N)c2cc1OC [TCMDC-138757]	94.11	
CCCNc1ccc2nccc(CCN3CCC(NCc4ccc5c(n4)NC(=O)CS5)CC3)c2n1 [TCMDC-141591]	39.25	
CC(C)c1ccc(NC(=O)NC2CCN(CCCCCNC(=O)/C=C/c3ccc(Cl)c(Cl)c3)CC2)cc1 [TCMDC-139389]	-3.81	
CN(Cc1ccccc1)C1CCCN(c2cc(NC(=O)c3cccs3)ccn2)C1 (stereo not drawn) [TCMDC-135007]	-39.99	
COc1ccc(C)cc1NC(=O)CSc1nc2cccnc2n1C1CCCCC1 [TCMDC-123649]	3.671	
CCc1c(CCNCCCCCCNCCc2ccc(OC)cc2)ccc(OC)c1OC [TCMDC-132050]	110.1	
CC(C)CN(c1nc(C(=O)NNC(=O)[C@H](CC2CC2)NC(=O)c2cc3cc(OCCN4CCCCC4)ccc3o2)cs1)C1CC1 [TCMDC-139232]	55.6	
CC(=O)N[C@H](C(=O)Nc1cccc(-c2ccc(-c3nc4cccc(C)c4[nH]3)s2)c1)C(C)C [TCMDC-136855]	31.89	

SMILES	% Inhibition [%]	% Inhibition (% Inhibition) [%]
O=C(Nc1cccc(-c2cc(-c3c(Cl)cccc3Cl)no2)c1)c1cncc(-c2cccs2)c1 [TCMDC-136736]	-10.57	
CC[C@H]1CN2CC[C@H]1C[C@H]2[C@H](O)c1cc(-c2ccc(Cl)c(Cl)c2)nc2ccc(OC)cc12 [TCMDC-141216]	98.02	
COc1ccc2c(c1)CCCC2NCCCCNC(=O)c1ccc(NC(=O)c2ccc(Cl)cc2)cc1 (stereo not drawn) [TCMDC-138690]	6.749	
CN(C)Cc1cccc(-c2cc3c(-c4cnn(C)c4)c(Cl)cnc3[nH]2)c1 [TCMDC-134147]	-89.46	
CN(CCN)Cc1cccc(-c2cccc(-c3nc4ccc(C(F)(F)F)cc4[nH]3)c2)c1 [TCMDC-132818]	68	
COc1cc2c(cc1OC)CN(CCCCc1ccc(NC(=O)c3cc(Cl)cc(Cl)c3)cc1)CC2 [TCMDC-138174]	-15.17	
CCn1c(SCc2ccc(F)cc2)nc2sc3c(c2c1=O)CCN(C)C3 [TCMDC-124551]	44.44	
CCNc1cc(C(=O)N[C@@H](Cc2ccccc2)[C@H](O)CNC(C)(C)Cc2ccccc2)cc(N2CCCC2=O)c1 [TCMDC-134567]	5.299	
O=C(NC1CCN(Cc2cccc(C(F)(F)F)c2)CC1)c1ccc(-c2cccc(C(F)(F)F)c2)s1 [TCMDC-134363]	23.99	
CCOc1ccccc1C1CCN(CCCCNC(=O)c2ccc(NC(=O)c3ccc(Cl)cc3)cc2)CC1 [TCMDC-138369]	-17.64	
COc1cc(C=CC(=O)N2CCC(CN3CCC(c4c[nH]c5ccccc45)CC3)CC2)cc(OC)c1 [TCMDC-139945]	-6.368	
CC[C@H]1CN2CC[C@H]1C[C@H]2[C@H](O)c1cc(-c2ccc(SC)cc2)nc2ccc(OC)cc12 [TCMDC-141196]	82.69	
CN1CCN(CCCN(Cc2csc(-c3ccc(CNCc4ccccc4)cc3)n2)S(=O)(=O)c2ccccc2)CC1 [TCMDC-141600]	63.87	
COC(=O)c1cccc(CNCc2ccc(-c3ccc(-c4nc5ccc(F)cc5[nH]4)s3)cc2)c1 [TCMDC-132951]	-33.43	
COc1cc2c(cc1S(=O)(=O)c1ccc(NC(=O)c3cc4ccccc4s3)cc1)CCN(C)CC2 [TCMDC-133789]	17.23	
CSc1cccc(NC(=O)Nc2ccc(I)c(OCCN(C)C)c2)c1 [TCMDC-139123]	6.817	
CC(=O)Nc1ccc(Nc2ncc([N+](=O)[O-])c(Nc3ccccc3C(N)=O)n2)cc1 [TCMDC-138731]	-8.61	
CCOc1ccc2nccc([C@@H](O)[C@@H]3C[C@@H]4CCN3C[C@@H]4CC)c2c1 [TCMDC-125547]		-52.19
CCNc1cc(C(=O)N[C@@H](Cc2ccccc2)[C@H](O)CNC2(C)CCCCC2)cc(N2CCCCS2(=O)=O)c1 [TCMDC-134703]	93.77	
O=C(c1ccccc1)N(Cc1ccccc1-c1ccc(CNCCc2ccccc2)cc1)C1CCN(Cc2ccccc2)CC1 [TCMDC-140531]	62.45	
CN1CCN(CCc2ccc3nc(-c4csc(Cc5cc(Cl)ccc5OCc5ccccc5)n4)[nH]c3c2)CC1 [TCMDC-132171]	95.37	
CCN1CCCC1CNC(=O)c1cc2c(-c3ccc(Cl)cc3)nn(C)c2s1 (stereo not drawn) [TCMDC-123579]	67.12	
